SW480 rerep = A quantitative high throughput screen for small molecules that induce DNA re-replication in SW480 colon adenocarcinoma cells. SW480 DNA re-replication, Hoechst DNA content imaging, 48 h. hit rate 1.8% among 340,000. AID 624297, 2012. Potency, µM (series often up to 46.1 µM), for inactives: at the top dose re-replication activation, most hits filed as activators; also: potency is read from the fitted curve at half-maximal effect; % of control where 0% means no effect; nearly all actives have a fitted effect of over 55% in size
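Treated cells incubate 48 hr (37 C, 5% CO2), are stained 40 min with Hoechst, and nuclear fluorescence is enumerated; a rise in nuclei with high DNA signal marks re-replication.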
Gal4-VP16 FLuc = VP16 counterscreen qHTS for inhibitors of ROR gamma transcriptional activity. hit rate 3.5% among 310,000. Potency, µM (doses to about 53.6 µM), for inactives: top-dose activity, negative = inhibition, hits mostly inhibitors. Drosophila S2 Gal4-VP16 UAS-luciferase, luminescence, 20 h. AID 2546, 2010;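 also: Gal4-VP16 expression switched on by copper sulfate through the metallothionein promoter; potency is read from the fitted curve at half-maximal effect; % is scaled to controls: 0 for no effect and ±100 for the full control effect; nearly all actives have a fitted effect of over 50% in size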
IL1B secr inh = qHTS for Inhibitors of Inflammasome Signaling: IL-1-beta AlphaLISA Primary Screen; activity change, % at 57.5 µM; THP-1 LPS/ATP IL-1B secretion, AlphaLISA, 16 h; stronger effect = lower value; hit rate 4.7% among 360,000; in the data active = activity change below about -50%; inconclusive = mostly about -30% to -49%; also: % is scaled to controls: 0 for no effect and ±100 for the full control effect
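THP-1 cells pretreated 1 hr with compounds (up to 57.5 uM final), then stimulated with LPS (250 ng/mL final) plus ATP (1.25 mM final); secreted IL-1B measured by AlphaLISA after 16 hr, decreased signal indicating inhibition.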
MCF10A rereplic = A quantitative high throughput screen for small molecules that induce DNA re-replication in MCF 10a normal breast cells; MCF 10A DNA re-replication, Hoechst nuclear intensity, 48 h; Potency, µM (titrated, usually from 46.1 µM), inactives show at the top dose activity, positive = re-replication, most hits filed as activators; hit rate 2.9% among 350,000; AID 624296, 2012; also: potency is read from the fitted curve at half-maximal effect; % of control where 0% means no effect; nearly all actives have a fitted effect of over 50% in size
RORgamma inh = qHTS for inhibitors of ROR gamma transcriptional activity | Potency, µM (highest dose often 53.6 µM), for the others: at the highest dose activity change, negative = inhibition, actives largely listed as inhibitors | Drosophila S2 Gal4-RORgamma UAS-luciferase reporter, 20 h | hit rate 5.4% among 310,000 | AID 2551, 2010 | Nuclear receptor ROR-gamma (Mus musculus), P51450; also: potency is read from the fitted curve at half-maximal effect; % is scaled to controls: 0 for no effect and ±100 for the full control effect; nearly all actives have a fitted effect of over 60% in size
Target sequence (P51450 whole entry, looked up, the tested form may be a part): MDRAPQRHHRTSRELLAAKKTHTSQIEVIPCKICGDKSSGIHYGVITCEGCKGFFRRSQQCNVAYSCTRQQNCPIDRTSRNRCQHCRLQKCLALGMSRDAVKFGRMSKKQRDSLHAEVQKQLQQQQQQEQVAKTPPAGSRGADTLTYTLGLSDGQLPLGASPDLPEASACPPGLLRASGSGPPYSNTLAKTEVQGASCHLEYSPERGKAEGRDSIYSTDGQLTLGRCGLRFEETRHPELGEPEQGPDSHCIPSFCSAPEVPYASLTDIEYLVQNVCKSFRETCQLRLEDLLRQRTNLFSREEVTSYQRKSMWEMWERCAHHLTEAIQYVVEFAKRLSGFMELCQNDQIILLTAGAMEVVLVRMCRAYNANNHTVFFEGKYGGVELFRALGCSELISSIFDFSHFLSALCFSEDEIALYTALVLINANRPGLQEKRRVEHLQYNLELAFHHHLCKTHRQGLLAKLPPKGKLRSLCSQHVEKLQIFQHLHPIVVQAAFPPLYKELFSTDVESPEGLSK
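Compounds are pin-transferred onto Drosophila Schneider cells expressing a copper-inducible Gal4–ROR gamma transactivation domain fusion. After 1 hr, copper sulfate is added to 700 uM final; luciferase is read 20 hr later.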
* hit, by the source's call; i = inactive; ? = inconclusive; nt = no result given; [ ] = dose if it differs, or a comment. Sampled rows, rich in hits. Any-hit rate of the full collection: about 11%. Unless noted, calls follow the shape of the dose curve; as a rule, active = well fitted curve in the direction sought with a large enough effect; inconclusive = small, poorly fitted or top-dose-only effect, or another doubt; inactive = no such curve, though single readings can be large; an effect the other way counts as inactive or inconclusive.

SMILES | SW480 rerep | Gal4-VP16 FLuc | IL1B secr inh | MCF10A rereplic | RORgamma inh
Cc1ccc(C(=O)Nc2cccc(C(=O)O)c2)cc1 | -3% | 18µM* | 11 | -1% | 5µM*
CC(=O)c1ccc(-n2c(SCC(=O)c3c[nH]c4ccccc34)nc3ccccc3c2=O)cc1 | -5% | -18% | ? | 4% | 1.4µM*
O=C(c1ccc([N+](=O)[O-])o1)N1CCN(c2nc3c(Cl)cccc3s2)CC1 | ? | nt | -79* | 7.3µM* | nt
O=C1c2ccccc2C(=O)C1c1ccnc2ccccc12 | -6% | ? | 9 | 10% | ?
COc1ccc(OCC(=O)N2CCN(c3nnc(-c4ccccc4)c4ccccc34)CC2)cc1 | 7% | ? | -66* | 8% | ?
C#CCN(C[C@H]1[C@H](OC(=O)NC2CCCC2)[C@H](OC(=O)NC2CCCC2)C[C@@H](C(=O)OC)[C@H]1C(=O)OC)S(=O)(=O)c1ccc(C)cc1 | nt | nt | -60* | nt | nt
COC(=O)c1sc(N2C(=O)C(O)=C(C(=O)c3ccc(C)o3)C2c2ccco2)nc1C (centres undefined) | -10% | 9% | i | 3% | -19%
COc1ccc(CC(=O)N2N=C(C)CC2(O)C(F)(F)F)cc1OC (centres undefined) | -4% | ? | 15 | 1% | ?
COc1ccccc1[C@@H]1C(c2ccc(F)cc2)=NN(c2ccccc2)[C@H]1C(=O)N1CCOC1=O | 21µM* | 1% | -4 | 4.1µM* | 13%
Cc1c(CCOC(=O)C23CC4CC(CC(C)(C4)C2)C3)sc[n+]1CC(=O)c1ccccc1 | -22% | -5% | ? | ? | 13%
Fc1ccccc1CN(CCN1CCOCC1)C(=S)Nc1ccccc1Cl | 3% | ? | 9 | 0% | ?
CSCCC1NC(=O)C(C(C)=NNC(N)=O)=C1O (centres undefined) | -3% | nt | 0 | -9% | nt
CN(CC(=O)Nc1ccccc1Br)C(=O)c1sccc1-c1ccccc1 | 1% | nt | 3 | 9% | nt
O=C(Nc1cccc(Cl)c1N1CCCC1)c1ccc(Br)o1 | 17% | 1% | 26 | ? | ?
Cc1ccc(/C=c2/sc3n(c2=O)CCCN=3)o1 | 1% | ? | 0 | 7% | 7.1µM*
O=c1[nH]c(N/N=C/c2ccccc2Br)nnc1-c1ccccc1 | nt | ? | -8 | ? | ?
Cc1cnc(C(=O)Nc2cccc3cccnc23)cn1 | ? | 0.2µM* | 198 | ? | 0.079µM*
CCOC(=O)C1CCCN(C(=O)C2CCN(S(=O)(=O)c3ccc4ccccc4c3)CC2)C1 (centres undefined) | -8% | -9% | 0 | 17% | 24%
O=C(c1ccc(Cl)c([N+](=O)[O-])c1)N(Cc1ccc(F)cc1)C1CCS(=O)(=O)C1 (centres undefined) | -2% | 7% | -95* | 11% | 11%
COc1ccccc1C(=O)N1CCN(c2nc3cc(C)cc(C)c3cc2C#N)CC1 | nt | nt | -9 | nt | nt
COc1ccc(CN2C(=O)c3ccccc3C2c2nnnn2-c2ccc3c(c2)OCCO3)cc1 (centres undefined) | nt | nt | -19 | nt | nt
CC(=O)c1ccc(N2CCN(C(=O)CNC(=O)c3ccc(Br)o3)CC2)cc1 | nt | nt | -12 | nt | nt
Nc1ccc(-c2ncc(-c3ccccc3)o2)cc1 | -28% | -17% | -59* | 3% | -25%
COC(=O)N=Nc1c(O)n(Cc2ccccc2)c2ccccc12 | 13% | 0% | -10 | 13% | -5%
Cc1ccc2nc(SC(C(=O)c3ccccc3)c3ccccc3)nc(C)c2c1 (centres undefined) | -4% | 16µM* | 31 | 11% | ?
SMILES | SW480 rerep | Gal4-VP16 FLuc | IL1B secr inh | MCF10A rereplic | RORgamma inh
COc1cc(/C=C2\SC(N3CCC(C)CC3)=NC2=O)ccc1O | 1% | -4% | -56* | -14% | -10%
NC(=S)N/N=C/c1ccc(-c2ccccc2)o1 | 22% | 5µM* | -24 | 0.73µM* | 1.4µM*
Cc1ccc(NC(=O)CCCN2C(=S)NC(C)(C)CC2C)cc1 (centres undefined) | -7% | ? | -3 | -2% | 13µM*
COc1cccc(-c2cnc(C(O)c3ccc(C)cc3C)[nH]2)c1 (centres undefined) | nt | nt | 9 | nt | nt
O=C(NNC(=O)c1ccccc1C(=O)O)c1ccc(O)cc1 | -4% | ? | 10 | -1% | 0.32µM*
COc1ccccc1/C=N/NC(=O)c1cccc(OC(F)(F)C(F)F)c1 | ? | 4% | -12 | -44% | -43%
COc1ccc(-c2csc(NC(=O)CN3C(=O)NC4(CCCC4)C3=O)n2)cc1OC | 2% | nt | -62* | -2% | nt
Cc1ccc(C)c(NC(=S)NC(NC(=O)OCc2ccccc2)C(Cl)(Cl)Cl)c1 (centres undefined) | ? | ? | -4 | ? | 14µM*
COc1cc(/C=N/Nc2ccnc(=O)[nH]2)ccc1O | -19% | 12% | ? | 2% | -8%
CC(C)NC(=O)C1(C)CCN1C(=O)c1ccc2c(c1)OCO2 (centres undefined) | nt | nt | 16 | nt | nt
Cc1cc(-c2nn(-c3ccccc3F)cc2CNCCc2cnccn2)c(C)s1 | -8% | -4% | -62* | -2% | -15%
COC(=O)c1cc(-c2ccccc2)sc1NC(=O)CN1C(=O)c2ccccc2C1=O | 1% | -4% | -62* | -1% | 9%
C=Cc1ccc([C@H]2N[C@@H](C(=O)O)CC[C@@H]2C)cc1 | nt | -4%[10 µM] | nt | nt | 11%[10 µM]
O=C(Cn1ncc(Cl)c(Cl)c1=O)NC1CCS(=O)(=O)C1 (centres undefined) | ? | 18% | -6 | ? | -4%
CN(C(=O)CCl)C1CCCc2ccccc21 (centres undefined) | 2.3µM* | -10% | -107* | ? | ?
O=C(NC1CCCCC1)c1cccc(OCc2ccccc2)c1 | ? | -7% | -74* | 4% | 14%
C=C(NC(=O)C(=C)NC(=O)c1csc(C2=NC3c4csc(n4)C4NC(=O)c5csc(n5)C(C(C)(O)C(C)O)NC(=O)C5CSC(=N5)C(=CC)NC(=O)C(C(C)O)NC(=O)c5csc(n5)C3(CC2)NC(=O)C(C)NC(=O)C(=C)NC(=O)C(C)NC(=O)C(C(C)CC)NC2C=Cc3c(C(C)O)cc(nc3C2O)C(=O)OC4C)n1)C(N)=O (centres undefined) | nt | -4% | nt | nt | ?
Cc1ccc(S(=O)(=O)Nc2ccc(O)c3cccnc23)cc1 | 23µM* | ? | 74 | ? | 10µM*
Cc1ccc2c(C)c(C(=O)Nc3ccc(S(=O)(=O)Nc4onc(C)c4C)cc3)oc2c1 | -4% | -10% | -4 | -2% | 44%
CCCC(=O)Nc1ccc2nc(SCC(=O)Nc3ccc(N4CCOCC4)c(Cl)c3)sc2c1 | ? | -10% | -50* | 27% | 42%
Cc1ccc(N(C)S(=O)(=O)c2cccc(C(=O)NCC(c3ccco3)N3CCCC3)c2)cc1 (centres undefined) | 3% | nt | ? | 8% | nt
Cc1ccc(Cl)cc1Nc1nc(-c2sc(NC(=O)c3ccco3)nc2C)cs1 | 9% | -5% | -19 | 21µM* | 6%
COc1ccc(C(=S)NCS(=O)(=O)c2ccc(C)cc2)cc1 | 3% | ? | -100* | 7% | 16µM*
COc1cccc(NC(=S)N2CCN(c3ccc([N+](=O)[O-])cc3)CC2)c1 | -5% | 7% | -18 | -14% | 0%
COc1cc(CNC(C)(C)CO)cc(Br)c1OCc1ccc(Cl)cc1 | ? | -3% | -114* | ? | -37%
CC(=O)c1cnc(-c2cccc(Cl)c2)s1 | -38% | 26% | -24 | 2.1µM* | 7%
Cc1ccccc1NC(=O)CN1C(=O)S/C(=C/c2cccnc2)C1=O | -2% | -7% | 28 | -1% | ?

Screening data: PubChem BioAssay, National Center for Advancing Translational Sciences (NCATS)
